Source: PubChem BioAssay (NCI)
This is part of a sample that, as a whole, favours compounds with a hit. Of some 83,000 tested, about 20% had one in any assay.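 A percent growth of 40 corresponds to 60% growth inhibition; 0 means no net growth; -100 means all cells died. Active threshold: below 10.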 The source made the active and inactive calls.

Columns and labels:
Assay in all cases: NCI-60 one-dose screen, 48 h (100 = growth as untreated, 0 = no growth, -100 = all killed)
Conditions in all cases: 10 µM unless noted
NCI-H23 lung = system: NCI-H23 lung
NCI-H226 lung = system: NCI-H226 lung
HOP-62 NSCLC = system: HOP-62 NSCLC
NCI-H460 lung = system: NCI-H460 lung
HOP-92 NSCLC = system: HOP-92 NSCLC
NCI-H522 lung = system: NCI-H522 lung
A549/ATCC NSCLC = system: A549/ATCC NSCLC
786-0 renal = system: 786-0 renal
COLO 205 colon = system: COLO 205 colon
NCI-H322M lung = system: NCI-H322M lung

Measured: growth

CC(=O)N(C)c1ccc(Nc2cc(C)[nH]c3ccc4ncnc4c23)cc1
inactive: NCI-H23 lung 50.4% | NCI-H226 lung 54.8% | HOP-62 NSCLC 54.3% | NCI-H460 lung 22.4% | NCI-H522 lung 22.1% | A549/ATCC NSCLC 67.2% | 786-0 renal 55.8% | COLO 205 colon 53.3%
active: HOP-92 NSCLC -2.3%

O=C(O)C1[S][Sb]([CH](C(=O)O)[CH](C(=O)O)[Sb]2[S]C(C(=O)O)C(C(=O)O)[S]2)[S]C1C(=O)O (stereo unspecified)
inactive: NCI-H23 lung 104% | NCI-H226 lung 105% | NCI-H322M lung 95.8% | HOP-62 NSCLC 123% | NCI-H460 lung 84.6% | HOP-92 NSCLC 91.6% | A549/ATCC NSCLC 89.2% | 786-0 renal 93.7% | COLO 205 colon 114%

CN(C)c1ccc(/C=N/Nc2nnc3n2N=C(c2ccc(Cl)cc2)CS3)cc1
inactive: NCI-H23 lung 102% | NCI-H226 lung 85% | HOP-62 NSCLC 104% | NCI-H460 lung 93.4% | HOP-92 NSCLC 94.5% | NCI-H522 lung 87.5% | A549/ATCC NSCLC 81.3% | 786-0 renal 88.1% | COLO 205 colon 105%

O=C(OCc1ccc2c(Cl)cc(Cl)c(O)c2n1)c1cc2ccccc2[nH]1
active: NCI-H23 lung -54.4% | NCI-H226 lung -73.7% | NCI-H322M lung 8.26% | HOP-62 NSCLC -35.1% | NCI-H460 lung -75% | HOP-92 NSCLC -77.3% | A549/ATCC NSCLC -54.2% | 786-0 renal -78.6% | COLO 205 colon -87.1%

COc1ccc(-c2nc(-c3ccccc3OCc3ccccc3OC)nc(C)c2C(C)=O)cc1
inactive: NCI-H23 lung 74.8% | NCI-H226 lung 81.5% | HOP-62 NSCLC 91.5% | NCI-H460 lung 80.6% | HOP-92 NSCLC 71.2% | NCI-H522 lung 78.3% | A549/ATCC NSCLC 79.7% | 786-0 renal 91.3% | COLO 205 colon 86.7%

CC1CCN(Cc2ccc(NC(=O)c3cc4ccc5cccnc5c4[nH]3)cc2)CC1
active: NCI-H460 lung 8.35% | COLO 205 colon -16.3%
inactive: NCI-H23 lung 25.2% | NCI-H226 lung 43% | HOP-62 NSCLC 26.2% | HOP-92 NSCLC 63.7% | A549/ATCC NSCLC 25.7% | 786-0 renal 36.8%

Cc1ccc(/C=C/C(=N/N=C(N)N)c2ccccc2)cc1
inactive: NCI-H23 lung 31.3% | NCI-H322M lung 41.1% | HOP-62 NSCLC 25.8% | HOP-92 NSCLC 13.9% | A549/ATCC NSCLC 18.7% | 786-0 renal 32.8%
active: NCI-H460 lung 8.15% | NCI-H522 lung 9.07% | COLO 205 colon -16.4%

Cn1nc(C(F)(F)F)cc1-c1c[nH]c(OCc2ccc(Cl)cc2)c(-c2ccc(Cl)c(C(F)(F)F)c2)c1=O
inactive: A549/ATCC NSCLC 13.4%
active: NCI-H23 lung 3.29% | NCI-H226 lung -17.3% | HOP-62 NSCLC -25% | NCI-H460 lung 2.53% | HOP-92 NSCLC -22.6% | NCI-H522 lung -1.66% | 786-0 renal 3.83% | COLO 205 colon -31%

CC1=NN(c2cccc(S(N)(=O)=O)c2)C(=O)C1
inactive: NCI-H23 lung 87.8% | NCI-H226 lung 90.3% | HOP-62 NSCLC 97.7% | NCI-H460 lung 103% | NCI-H522 lung 113% | A549/ATCC NSCLC 87.4% | 786-0 renal 100% | COLO 205 colon 108%
active: HOP-92 NSCLC -30.8%

O=C(Oc1c(Cl)c(Cl)c(Cl)c(Cl)c1Cl)C1CCCN1C(=O)OCc1ccccc1 (stereo unspecified)
inactive: NCI-H23 lung 33.5% | NCI-H226 lung 68.3% | HOP-62 NSCLC 60.2% | NCI-H460 lung 13.2% | NCI-H522 lung 12.4% | A549/ATCC NSCLC 17.2% | 786-0 renal 67.7% | COLO 205 colon 35.9%
active: HOP-92 NSCLC -0.576%

CCOC(=O)c1c(NC(=O)c2ccccc2)sc2c(O)c(CN(CC)CC)ccc12
active: NCI-H23 lung 2.37% | NCI-H226 lung -21.7% | HOP-62 NSCLC -17.2% | NCI-H460 lung 4.01% | NCI-H522 lung -45.3% | COLO 205 colon -74.7%
inactive: HOP-92 NSCLC 46.3% | A549/ATCC NSCLC 11.4% | 786-0 renal 18.5%

CCCCOc1ncnc2nc[nH]c12
inactive: NCI-H23 lung 100% | NCI-H226 lung 94.2% | HOP-62 NSCLC 96.1% | NCI-H460 lung 113% | HOP-92 NSCLC 101% | NCI-H522 lung 100% | 786-0 renal 97.1% | COLO 205 colon 110%

Cc1ccc2nc(CN(CCN(Cc3nc4ccc(C)cc4[nH]3)Cc3nc4ccc(C)cc4[nH]3)Cc3nc4ccc(C)cc4[nH]3)[nH]c2c1
active: NCI-H23 lung -57.3% | NCI-H226 lung -97.1% | HOP-62 NSCLC -93.3% | NCI-H460 lung -94.8% | HOP-92 NSCLC -80.7% | NCI-H522 lung -86.4% | A549/ATCC NSCLC -89.1% | 786-0 renal -97.3% | COLO 205 colon -93.4%

COC(=O)CNS(=O)(=O)c1ccc2c(c1)Cc1cc(S(=O)(=O)NCC(=O)OC)ccc1-2
inactive: NCI-H23 lung 107% | NCI-H226 lung 89.9% | HOP-62 NSCLC 97.8% | NCI-H460 lung 105% | HOP-92 NSCLC 99.6% | NCI-H522 lung 95.7% | A549/ATCC NSCLC 99.7% | 786-0 renal 105% | COLO 205 colon 107%

SCc1ccc(CS)cc1
inactive: NCI-H23 lung 106% | NCI-H226 lung 109% | HOP-62 NSCLC 102% | NCI-H460 lung 108% | HOP-92 NSCLC 77.2% | NCI-H522 lung 108% | A549/ATCC NSCLC 110% | 786-0 renal 98.1% | COLO 205 colon 116%

COc1ccc(C2=NN(C=O)C(c3ccc(OS(=O)(=O)c4ccc(C)cc4)c(OC)c3)C2)cc1 (stereo unspecified)
inactive: NCI-H23 lung 37.8% | NCI-H322M lung 99.9% | HOP-62 NSCLC 61.3% | NCI-H460 lung 62.8% | HOP-92 NSCLC 32.8% | NCI-H522 lung 21.3% | A549/ATCC NSCLC 42.6% | 786-0 renal 78.1% | COLO 205 colon 63.3%

COC(=O)c1cc2oc(/C=N/NC(=O)c3cc4oc(-c5cccc(C(F)(F)F)c5)cc4[nH]3)cc2n1Cc1ccccc1
active: HOP-62 NSCLC -2.75%
inactive: NCI-H23 lung 93.1% | NCI-H460 lung 107% | HOP-92 NSCLC 78.1% | NCI-H522 lung 97.4% | A549/ATCC NSCLC 20.6% | COLO 205 colon 118%

N=C(N)c1ccc(-c2ccc(-c3cc(Cl)cc(Cl)c3)o2)nc1
active: NCI-H23 lung 3.49% | NCI-H322M lung -30.9% | HOP-62 NSCLC -72.7% | NCI-H460 lung -78.8% | NCI-H522 lung -67.4% | A549/ATCC NSCLC -68.8% | 786-0 renal -64.9% | COLO 205 colon -76.6%
inactive: HOP-92 NSCLC 73.3%

C/C(=C\C(=N\N=C(N)N)c1ccc(Cl)cc1)c1ccc(Cl)cc1
active: NCI-H23 lung -71.5% | NCI-H322M lung -36% | HOP-62 NSCLC -86.3% | NCI-H460 lung -66.8% | HOP-92 NSCLC -77% | NCI-H522 lung -88.4% | A549/ATCC NSCLC -81.3% | 786-0 renal -70.3% | COLO 205 colon -90.2%

CC(C)N1CCN(c2ccncc2S(=O)(=O)N2CCN(C)CC2)CC1
inactive: NCI-H23 lung 96.8% | NCI-H322M lung 123% | HOP-62 NSCLC 106% | NCI-H460 lung 102% | HOP-92 NSCLC 108% | NCI-H522 lung 92.7% | A549/ATCC NSCLC 101% | 786-0 renal 98.6% | COLO 205 colon 105%

COc1cc2nccc(Oc3ccc(NC(=O)C4(C(=O)Nc5c(F)cc(F)cc5F)CC4)cc3)c2cc1Oc1ccc(N)cn1
inactive: NCI-H23 lung 53.6% | NCI-H322M lung 74.8% | HOP-62 NSCLC 67.7% | NCI-H460 lung 65.4% | NCI-H522 lung 55% | A549/ATCC NSCLC 48% | 786-0 renal 96.5% | COLO 205 colon 44.3%
active: HOP-92 NSCLC 2.04%

O=C1/C(=C\c2cccn2Cc2ccc(F)cc2)c2ccccc2N1c1c(Cl)cccc1Cl
inactive: NCI-H23 lung 81.1% | NCI-H322M lung 69.4% | HOP-62 NSCLC 92.1% | NCI-H460 lung 87.7% | HOP-92 NSCLC 66% | NCI-H522 lung 77% | A549/ATCC NSCLC 69.4% | 786-0 renal 76.6% | COLO 205 colon 84.9%

Nc1ncnc2c1N=C(c1ccc(F)cc1)CC(c1sc(Cl)nc1Cl)N2 (stereo unspecified)
inactive: NCI-H23 lung 92.9% | NCI-H322M lung 106% | HOP-62 NSCLC 105% | NCI-H460 lung 101% | HOP-92 NSCLC 71% | NCI-H522 lung 88.7% | A549/ATCC NSCLC 92.4% | 786-0 renal 92.6% | COLO 205 colon 104%

CC(=O)OC1Oc2ccccc2-c2oc3nc(=N)n(C)c-3cc21 (stereo unspecified)
inactive: NCI-H23 lung 103% | NCI-H322M lung 123% | HOP-62 NSCLC 91.9% | NCI-H460 lung 112% | HOP-92 NSCLC 99.1% | NCI-H522 lung 98.1% | A549/ATCC NSCLC 119% | 786-0 renal 103% | COLO 205 colon 119%

CCc1ccc2c(c1)N(CCO)C1=C(C(=O)OC1)C2c1cccc(Cl)c1 (stereo unspecified)
active: NCI-H522 lung -22% | COLO 205 colon 2.49%
inactive: NCI-H23 lung 38.8% | NCI-H322M lung 39.4% | HOP-62 NSCLC 31.7% | NCI-H460 lung 10.8% | HOP-92 NSCLC 93.4% | A549/ATCC NSCLC 26.6% | 786-0 renal 32.8%

COc1ccc2nc(NC(=O)/C(=C/c3cc(OC)c(OC)c(OC)c3)c3ccc(OC)c(OC)c3)sc2c1
inactive: NCI-H23 lung 93.2% | NCI-H322M lung 82.5% | HOP-62 NSCLC 87.8% | NCI-H460 lung 111% | HOP-92 NSCLC 74.3% | NCI-H522 lung 78.1% | A549/ATCC NSCLC 85.6% | 786-0 renal 100% | COLO 205 colon 104%

COc1ccc(/C=C2\N=C(c3cccnc3)N(c3ccccc3)NC2=O)cc1
inactive: NCI-H23 lung 95.8% | NCI-H322M lung 94.3% | HOP-62 NSCLC 109% | NCI-H460 lung 96.4% | HOP-92 NSCLC 22.9% | NCI-H522 lung 98.2% | A549/ATCC NSCLC 95.7% | 786-0 renal 100% | COLO 205 colon 113%

COc1ccc(NC(=O)c2ccc(C(F)(F)F)nc2Nc2ccc(Cl)cc2C)cc1Cl
inactive: NCI-H322M lung 45.8% | HOP-62 NSCLC 32.4% | NCI-H522 lung 18.9% | A549/ATCC NSCLC 14.2% | 786-0 renal 17%
active: NCI-H23 lung 3.83% | NCI-H460 lung 7.62% | HOP-92 NSCLC -8.93% | COLO 205 colon -14.5%

CCCCCCCCNC(C)C(O)c1ccc(SC(C)C)cc1 (stereo unspecified)
inactive: NCI-H23 lung 74.2% | NCI-H322M lung 87.9% | HOP-62 NSCLC 85% | A549/ATCC NSCLC 98.8%
active: NCI-H460 lung -37.7% | HOP-92 NSCLC -28.1% | 786-0 renal -14.9% | COLO 205 colon 4.17%
